Bioassay records: PubChem BioAssay, National Center for Advancing Translational Sciences (NCATS)
Sampled rows, rich in hits. Any-hit rate of the full collection: about 7.3%.
HCV inhibitor – qHTS Assay for Inhibitors of Hepatitis C Virus (HCV); Huh7.5.1 HCVcc-Cre infection, luciferase reporter, 44 h; Potency, µM (series often up to 41.8 µM), inactives show at the highest dose activity change, negative = inhibition, hits mostly inhibitors; hit rate 3.4% among 340,000; active means well fitted inhibition curve with a large enough effect; inconclusive means small, poorly fitted or top-dose-only effect, or another doubt; inactive means no such curve, though single readings can be large or run the other way; further: potency means the concentration at half of the fitted maximal effect
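Cells (1,000/well) were plated 4 h before compound, then infected with HCVcc-Cre virus (~0.5 moi). After 44 h further culture, infection was read as luciferase luminescence following a 15 min substrate incubation at room temperature.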
FMDV inh – High Throughput Screening for Foot and Mouth Disease Virus Antivirals | FMDV antiviral cell-based qHTS | Potency, µM (top dose mostly 57.9 µM), for the others: top-dose activity change, negative = inhibition, actives largely listed as inhibitors | hit rate 1.2% among 410,000 | AID 1159524, 2015; calls by dose curve; tested in HEK293T cells; further: read-out not given here; potency means the concentration at half of the fitted maximal effect; nearly all actives have a fitted effect of over 45% in size
VACV mCherry inh – qHTS for Stage-Specific Inhibitors of Vaccinia Orthopoxvirus: mCherry Reporter Primary qHTS; Vaccinia virus mCherry reporter infection, fluorescence; Potency, µM (top dose mostly 36.5 µM), for the others: at the top dose activity change, negative = inhibition, most hits filed as inhibitors; hit rate 0.63% among 310,000; AID 720579, 2013; calls by dose curve; tested in A549 cells; further: potency means the concentration at half of the fitted maximal effect; nearly all actives have a fitted effect of over 35% in size
VACV Venus inh – qHTS for Stage-Specific Inhibitors of Vaccinia Orthopoxvirus: Venus Reporter Primary qHTS; Vaccinia virus Venus reporter expression, fluorescence; hit rate 0.46% among 330,000; AID 720580, 2013; Potency, µM (titrated, usually from 36.5 µM), inactives show at the top dose activity change, negative = inhibition, most hits filed as inhibitors; calls by dose curve; tested in A549 cells; further: potency means the concentration at half of the fitted maximal effect; nearly all actives have a fitted effect of over 30% in size
HCMV inh – qHTS Assay for inhibitors of the human cytomegalovirus (HCMV); HFF cells, HCMV-luciferase reporter, 72 h; hits give low values; AID 1259415, 2018; activity change, negative = inhibition, % at 57.5 µM; hit rate 4.5% among 410,000; in the data active means activity change below about -60%; inconclusive means no clear call, values can overlap the other calls; inactive means above about -39%
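Two-dose cell screen: HFF monolayers treated with compounds and infected with luciferase-expressing HCMV at 1 PFU/cell, 72 h at 37C, then lysed for luciferase measurement.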
* marks the source's active call; other numbers are inactive results; i = inactive; ? = inconclusive; · = no result shown. On the % scale 0 is the no-effect control and ±100 the full control effect.

SMILES | HCV inhibitor | FMDV inh | VACV mCherry inh | VACV Venus inh | HCMV inh
COc1cc(=O)n2c(c1C(=O)NCc1ccco1)CCN(Cc1cccc(C)n1)CC2 | · | -3% | -10% | 1% | ·
O=C1/C(=C/C=C/c2ccccc2)Oc2c1ccc(O)c2CN1CCN(CCO)CC1 | 27% | -24% | · | · | 0
COc1ccc(-n2c(CNC(=O)c3ccccc3C(F)(F)F)nnc2SC)cc1 | · | -9% | -3% | 3% | ·
Cc1cc([N+](=O)[O-])ccc1NCc1ccc2c(c1)OCCO2 | 10µM* | 8% | -18% | -12% | 59
COc1cccc(CN2CCCN(Cc3ccc(F)cc3)S2(=O)=O)c1 | · | 9% | -10% | -4% | 0
COc1ccnc(N2CCN(c3cccc(C(F)(F)F)c3)CC2)c1C#N | 19% | · | -17% | -9% | 6
CCN1[C@@H]2c3ccc(-c4ccc(OC)cc4)c(=O)n3C[C@@H]2[C@@H](CO)[C@@H]1C(=O)NCCN1CCCCC1 | · | · | · | · | 10
O=S(=O)(Nc1cccnc1)c1ccc(C2CCCCC2)cc1 | -14% | -31% | ? | ? | -66*
COc1ccc(-c2nc3cnc(N4CCN(C)CC4)nc3n(-c3ccc(OC)cc3)c2=O)cc1 | · | -10% | · | · | ·
CCOC(=O)C(C)Sc1nc2c([nH]c3ccccc32)c(=O)n1C (stereo unspecified) | 10µM* | · | 0% | -8% | 65
CC(C)[C@H](CO)Nc1nc(NCc2ccc(S(N)(=O)=O)cc2)c2ncn(C(C)C)c2n1 | ? | -29% | ? | ? | -96*
CCN(C[C@H]1N[C@@](CC)(C(=O)OC)[C@H]2C(=O)N(C)C(=O)[C@@H]12)C(=O)Nc1ccc(C)cc1 | 3.2µM* | 0% | i | ? | -4
Cc1c(C(=O)OC2CCCCC2)[nH]c2c1C(=O)CC(c1ccccc1)C2 (stereo unspecified) | · | -24% | ? | ? | -8
CC1CCN(S(=O)(=O)c2ccc3c(ccn3CCC(=O)NCc3ccccc3F)c2)CC1 | · | 22% | -6% | -14% | -10
O=C1/C(=C/c2cccnc2)SC(=S)N1C1CCS(=O)(=O)C1 (stereo unspecified) | 1% | 14µM* | -10% | 2% | ?
CCC(=O)Nc1ccc(-c2ccc(NC(=O)CC)c(OC)c2)cc1OC | ? | -8% | ? | -15% | ?
CCOC(=O)c1cc(-c2ccc(C)cc2)n(CC(=O)Nc2ccccc2F)c1C | · | 13% | ? | ? | -82*
CCOC(=O)c1ccc(N2C(=O)c3n[nH]c(C)c3C2c2ccco2)cc1 (stereo unspecified) | -1% | 0% | · | -27% | -36
Cc1ccc(Oc2cc([N+](=O)[O-])cc3c2C(=O)Nc2ccccc2O3)cc1 | 13µM* | ? | ? | -9% | -78*
CN(C)C(CNC(=O)c1ccc(Cl)c(S(=O)(=O)N2CCCCCC2)c1)c1ccccc1 (stereo unspecified) | 6.3µM* | ? | · | · | -22
Cc1ccc(C(=O)N2CCN(c3ccccn3)CC2)cc1[N+](=O)[O-] | -19% | -6% | i | -9% | -35
Cc1ccc2cccc(NC(=O)c3ccc(Br)o3)c2n1 | 10µM* | 0% | · | · | 142
O=[N+]([O-])c1ccc(Sc2nccn2Cc2ccccc2)c([N+](=O)[O-])c1 | ? | 28µM* | -3% | -19% | -37
Cc1ccc(-c2onc(C)c2C)cc1S(=O)(=O)NCc1ccco1 | · | 30% | i | -12% | -1
COc1ccc(/C=N/NC(=O)c2cccnc2)cc1COc1ccc([N+](=O)[O-])cc1 | -10% | 28µM* | -19% | -27% | ?
COc1ccc2c(c1)C(C)=CC(C)(C)N2S(=O)(=O)c1ccc(NC(C)=O)cc1 | 6% | -27% | -15% | ? | -90*
